From PubChem
Only some compounds are listed: those with a hit (about 18% of all), similar ones and a draw of the others.
DT40 TDP1 no CPT: qHTS for Inhibitors of human tyrosyl-DNA phosphodiesterase 1 (TDP1): qHTS in cells in absence of CPT | DT40 Tdp1-/- hTDP1 cells, no CPT, ATP luminescence, 48 h | Potency, µM (top dose mostly 46.2 µM), inactives show at the highest dose activity change, negative = growth inhibition, usual class: inhibitors | hit rate 15% among 420,000 | AID 686978, 2013; also: potency is read from the fitted curve at half-maximal effect; nearly all actives have a fitted effect of over 55% in size
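Camptothecin absent (DMSO only). Human TDP1-complemented DT40 knockout cells, 400 cells/well, 37 °C for minimum 48 hr; ATP measured via CellTiter-Glo, 30 min dark incubation, luminescence.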
DT40 TDP1 CPT: growth inhibition of DT40 Tdp1-/-;hTDP1 cells with camptothecin (screen for TDP1 inhibitors) | hit rate 12% among 420,000 | Potency, µM (highest dose often 46.2 µM), for the others: at the top dose activity change, negative = growth inhibition, usual class: inhibitors | chicken DT40 Tdp1-/-;hTDP1 cells + 20 nM CPT, ATP luminescence, 48 h; also: potency is read from the fitted curve at half-maximal effect; nearly all actives have a fitted effect of over 55% in size
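Chicken DT40 Tdp1-/- cells complemented with human TDP1, 400 cells/well, exposed to compounds plus 20 nM camptothecin for at least 48 h at 37 C; viability read as ATP content by CellTiter-Glo luminescence.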
IL-1B inflam inh: blocks inflammasome-driven IL-1 beta release; THP-1 LPS/ATP IL-1B secretion, AlphaLISA, 16 h; active compounds read low; hit rate 4.7% among 360,000; AID 743279; activity change, % at 57.5 µM; in the data active = activity change below about -50%; inconclusive = mostly about -30% to -49%
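THP-1 cells pretreated 1 hr with compounds (up to 57.5 uM final), then stimulated with LPS (250 ng/mL final) plus ATP (1.25 mM final); secreted IL-1B measured by AlphaLISA after 16 hr, decreased signal indicating inhibition.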
Six1-Eya2 inh: inhibitors of human Six1/Eya2 interaction; AlphaScreen GST-Six1/His-Eya2 binding, biochemical; active compounds read low; activity change, % (test concentration not listed); Q15475+O00167; hit rate 0.56% among 360,000; in the data active = activity change below about -65%; inconclusive = mostly about -30% to -63%
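AlphaScreen with GST-Six1 and His-Eya2 (5X mix: 250 nM and 500 nM), glutathione donor and nickel acceptor beads; buffer 50 mM Tris pH 8.0, 300 mM NaCl, 1 mM TCEP; 1 h at 37 C in the dark.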
TDP1 inh: TDP1 (human) enzyme inhibition; Q9NUW8; Potency, µM (top dose mostly 130 µM), for the others: at the top dose activity change, negative = inhibition, usual class: inhibitors; recombinant TDP1, AlphaScreen DNA substrate cleavage; hit rate 0.28% among 350,000; AID 485290; also: potency is read from the fitted curve at half-maximal effect; nearly all actives have a fitted effect of over 40% in size
Target sequence (Q9NUW8 whole entry, looked up): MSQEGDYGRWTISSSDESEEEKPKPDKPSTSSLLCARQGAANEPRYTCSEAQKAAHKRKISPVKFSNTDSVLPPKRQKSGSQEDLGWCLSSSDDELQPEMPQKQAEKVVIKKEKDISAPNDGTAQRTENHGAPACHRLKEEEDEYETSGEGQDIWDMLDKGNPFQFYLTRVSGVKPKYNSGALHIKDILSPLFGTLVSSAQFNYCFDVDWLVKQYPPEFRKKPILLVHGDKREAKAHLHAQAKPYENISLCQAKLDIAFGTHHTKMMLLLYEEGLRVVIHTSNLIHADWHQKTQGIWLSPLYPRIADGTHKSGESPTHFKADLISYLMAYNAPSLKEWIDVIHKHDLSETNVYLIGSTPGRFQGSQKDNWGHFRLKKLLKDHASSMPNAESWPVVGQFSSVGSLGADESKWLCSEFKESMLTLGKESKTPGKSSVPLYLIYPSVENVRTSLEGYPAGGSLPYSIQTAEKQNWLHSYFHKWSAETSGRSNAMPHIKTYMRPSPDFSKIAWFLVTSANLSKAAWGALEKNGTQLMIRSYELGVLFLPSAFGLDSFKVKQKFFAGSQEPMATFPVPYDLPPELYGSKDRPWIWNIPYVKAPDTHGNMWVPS
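Recombinant E. coli-expressed Tdp1 (1 nM) preincubated with compound 15 min at RT, then 5'-biotin/3'-phosphotyrosine-FITC DNA substrate (15 nM) added for 5 min. AlphaScreen beads (10 ug/ml) added, 10 min RT; tyrosine-FITC cleavage read as signal loss.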
CtBP-E1A blk: inhibitors of CtBP/E1A interaction | AlphaScreen GST-E1A/His-CtBP binding, 1536-well; active compounds read low | activity change, % (no concentration beside the values) | hit rate 0.49% among 340,000 | AID 651724; in the data active = activity change below about -65%; inconclusive = mostly about -30% to -63%
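Homogeneous bead-based format: GST-tagged E1A captured on glutathione donor beads, His-tagged CtBP on nickel acceptor beads; compounds precede bead addition by 2 h at 37 °C.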
An asterisk follows results filed as active; ! = not active in a repeat; [ ] = remark or other dose. Unless noted, calls follow the shape of the dose curve; as a rule, active = well fitted curve in the direction sought with a large enough effect; inconclusive = small, poorly fitted or top-dose-only effect, or another doubt; inactive = no such curve, though single readings can be large; an effect the other way counts as inactive or inconclusive. % is scaled to controls: 0 for no effect and ±100 for the full control effect.

`CCc1nc(SCc2ccc(F)cc2)n[nH]1` gave DT40 TDP1 no CPT -3.3%, DT40 TDP1 CPT -6.8%, IL-1B inflam inh -22.1, Six1-Eya2 inh 8.3, TDP1 inh 6.0% and CtBP-E1A blk 2.1.
Cc1ccccc1-n1ccnc1SCC(=O)NCC1CCCO1 (stereo not drawn) was read as DT40 TDP1 no CPT -0.1%, DT40 TDP1 CPT -11.5%, IL-1B inflam inh -14.4, Six1-Eya2 inh -11.8, TDP1 inh 6.7% and CtBP-E1A blk 3.0.
Screening Cc1ccc(C)c(N2CCN(C(=O)Nc3ccc4c(c3)N(C)C(=O)CS4)CC2)c1 returned DT40 TDP1 no CPT 16.4µM*, DT40 TDP1 CPT 20.6µM*, IL-1B inflam inh 45.9, Six1-Eya2 inh -4.0 and TDP1 inh 2.7%.
`O=C(c1cccc(S(=O)(=O)N2CCOCC2)c1)N(CCc1ccccc1)Cc1ccccc1` gave DT40 TDP1 no CPT inconclusive, DT40 TDP1 CPT inconclusive, IL-1B inflam inh -14.8, Six1-Eya2 inh -2.3, TDP1 inh 0.2% and CtBP-E1A blk -3.9.
Screening O=C(O)CCCCCN1C(=O)/C(=C\c2ccncc2)SC1=S returned DT40 TDP1 no CPT 23.1µM*, DT40 TDP1 CPT 23.1µM*, IL-1B inflam inh -99.3*, Six1-Eya2 inh -10.6, TDP1 inh 0.0% and CtBP-E1A blk 3.7.
For CC1CC(=O)c2c(cc3c(-c4c(O)cc(O)c5c(O)c6c(cc45)OC(C)CC6=O)c(O)cc(O)c3c2O)O1 (stereo not drawn) the results were DT40 TDP1 no CPT 1.3µM*, DT40 TDP1 CPT 1.03µM*, IL-1B inflam inh 3.4, Six1-Eya2 inh inconclusive, TDP1 inh 3.8% and CtBP-E1A blk inconclusive.
For O=C(Nc1nnc(C2CC2)o1)c1ccc(S(=O)(=O)N2CCc3ccccc3C2)cc1 the results were DT40 TDP1 no CPT inconclusive, DT40 TDP1 CPT -23.7%, IL-1B inflam inh 23.8, Six1-Eya2 inh 2.9 and TDP1 inh 10.8%.
O=C1NC[C@H](Cc2ccccc2)N(C[C@@H]2CCCN2C[C@H](Cc2ccc(O)cc2)N2C[C@H](Cc3ccc(O)cc3)N(CC3CCCCC3)C(=O)C2=O)C1=O was read as DT40 TDP1 no CPT 23.1µM*, DT40 TDP1 CPT inconclusive, IL-1B inflam inh inconclusive, Six1-Eya2 inh -10.7 and CtBP-E1A blk 0.5.
Screening CCCCCCCN1CCN=C1N(C)C returned DT40 TDP1 no CPT 16.4µM*, DT40 TDP1 CPT inconclusive, IL-1B inflam inh -2.5, Six1-Eya2 inh 8.0 and CtBP-E1A blk 6.3.
O=C(CN1C(=O)NC2(CCOc3ccccc32)C1=O)c1ccc(F)c(F)c1 (stereo not drawn) was read as DT40 TDP1 no CPT -29.5%, DT40 TDP1 CPT -8.4%, IL-1B inflam inh -4.4, Six1-Eya2 inh -7.1, TDP1 inh 0.2% and CtBP-E1A blk -3.8.
Cc1cc(Br)ccc1-n1[nH]c(C)c(C=Nc2cccc3nsnc23)c1=O was read as DT40 TDP1 no CPT inconclusive, DT40 TDP1 CPT -20.4%, IL-1B inflam inh 42.8, Six1-Eya2 inh 1.0, TDP1 inh 5.7% and CtBP-E1A blk -15.9.
Screening Cc1ccc(-c2nc(NC(=O)CSc3ccc4ccccc4n3)ns2)cc1 returned DT40 TDP1 no CPT inconclusive, DT40 TDP1 CPT 14.6µM*!, IL-1B inflam inh 9.6, Six1-Eya2 inh 3.5, TDP1 inh -3.2% and CtBP-E1A blk 6.5.
For NC1=NC2(CCCCC2)N=C(Nc2ccc(F)cc2F)N1 the results were DT40 TDP1 no CPT -0.1%, DT40 TDP1 CPT -2.5%, IL-1B inflam inh 11.0, Six1-Eya2 inh -0.4, TDP1 inh 3.1% and CtBP-E1A blk -3.0.
`Cc1oc2ccc(O)cc2c1C(=O)c1ccc([N+](=O)[O-])cc1` gave DT40 TDP1 no CPT 13µM*, DT40 TDP1 CPT 20.6µM*, IL-1B inflam inh inconclusive, Six1-Eya2 inh -14.3, TDP1 inh 8.1% and CtBP-E1A blk -24.9.
`Cc1cc(C)n2c(Nc3ccc4c(c3)OCCO4)c(-c3ccc(Cl)cc3)nc2n1` gave DT40 TDP1 no CPT inconclusive, DT40 TDP1 CPT inconclusive and TDP1 inh 10.0%.
`CCOC(=O)c1csc(NC(=O)c2cc(OC)c(OC)c(OC)c2)n1` gave DT40 TDP1 no CPT inconclusive, DT40 TDP1 CPT inconclusive, IL-1B inflam inh -53.9*, Six1-Eya2 inh 2.2, TDP1 inh 2.0% and CtBP-E1A blk -2.4.
`Cc1ccc(-c2nnc(N3CCN(C(=O)COc4cccc(C)c4)CC3)c3ccccc23)cc1` gave DT40 TDP1 no CPT inconclusive, DT40 TDP1 CPT inconclusive, IL-1B inflam inh -86.5*, Six1-Eya2 inh -9.3, TDP1 inh 6.0% and CtBP-E1A blk -9.3.
For Cc1cc(N=Nc2c(O)c3ccccc3[nH]c2=O)ccc1N=Nc1ccc(C(=O)N(C)C)cc1 the results were DT40 TDP1 no CPT 7.31µM*, DT40 TDP1 CPT 10.3µM*, IL-1B inflam inh 25.9 and Six1-Eya2 inh -8.9.
For COc1ccc(NC(=O)C2Cc3c(-c4cccc(F)c4)ccnc3O2)cn1 (stereo not drawn) the results were DT40 TDP1 no CPT 16.4µM*, DT40 TDP1 CPT inconclusive, IL-1B inflam inh -15.7, Six1-Eya2 inh 3.4 and CtBP-E1A blk -0.5.
`CN(C)c1ccc(-c2nc3cnccn3c2Nc2cccc(C(F)(F)F)c2)cc1` gave DT40 TDP1 no CPT inconclusive, DT40 TDP1 CPT 25.9µM* and TDP1 inh 8.8%.
For COC(=O)c1ccc(CSc2nnc(-c3c[nH]c4ccccc34)n2-c2ccccc2)cc1 the results were DT40 TDP1 no CPT 16.4µM*, DT40 TDP1 CPT 20.6µM*, IL-1B inflam inh inconclusive, Six1-Eya2 inh -14.5, TDP1 inh -5.3% and CtBP-E1A blk -19.8.
For COC(=O)C1=C(CS(=O)(=O)c2cc(Cl)ccc2OC)NC(=O)NC1c1ccccc1 (stereo not drawn) the results were DT40 TDP1 no CPT inconclusive, DT40 TDP1 CPT -24.9% and TDP1 inh 6.4%.
